Screen size: about 52,000 compounds; about 1,700 (3.3%) were called active. This is one part of a sample in which actives are shown more often than they occur. Unmarked numbers belong to inactive results. Cut-off read from the data, not from the text of the source: active = survival mostly below about 52% (no sharp cut-off); inactive = mostly above about 56%.
Test system: Wild type
Assay: growth inhibition of S. aureus wild type versus tarO mutant, primary screen, teichoic acid synthesis inhibitors, RN4220, OD600 (AID 463173)
Conditions: S. aureus RN4220 wild type/DeltatarO growth, OD600, 18 h, stronger effect = lower value, screened at 18.75 µg/mL (by protocol)

First: Cc1ccc(NC(=O)CN2C(=O)C(c3ccc(F)cc3)=NC2(C)C)c(C)c1
Second: CCSc1oc(-c2ccc(F)cc2)nc1S(=O)(=O)c1ccc(C)cc1
The survival of the first is higher: 85% for the first, 41% for the second.

Compared with `Cc1ccc(-c2nnc3c4ccccc4c(-c4ccccc4)nn23)cc1`, `Cc1ccc(-c2nn3c(-c4ccccc4)nnc3c3ccccc23)cc1` is lower in survival: 123% for the first, 76% for the second.

First: COc1ccc(-c2nn3c(-c4ccc(OC)cc4)nnc3c3ccccc23)cc1
Second: Cc1ccc(-c2nn3c(-c4ccccc4C)nnc3c3ccccc23)cc1
The survival of the first is higher: 73% for the first, 51% for the second.

First: COc1ccc(CNC(=O)c2cccc(N3CCCS3(=O)=O)c2)cc1OC
Second: COc1ccc(Cc2nnc(C(=O)NCCCN3CCN(c4ccccc4F)CC3)o2)cc1OC
The survival of the first is lower: 63% for the first, 87% for the second.

First: O=C(Nc1cccc(C(=O)N2CCN(c3ccccc3F)CC2)c1)c1nsc2ccccc12
Second: COc1cccc(NC(=O)c2ccc(CN3CCN(c4ccccc4)CC3)cc2)c1
The survival of the first is lower: 67% for the first, 122% for the second.

Compared with `COc1ccc(S(=O)(=O)n2nc(C)c(S(=O)(=O)N3CCCCCC3)c2C)cc1C`, `Cc1nn(S(=O)(=O)c2ccc(F)cc2)c(C)c1S(=O)(=O)N1CCCCC1` is higher in survival: 55% for the first, 71% for the second.

`COc1ccc(S(=O)(=O)n2nc(C)c(S(=O)(=O)N3CCC(C)CC3)c2C)cc1OC` and `Cc1nn(S(=O)(=O)c2ccccc2)c(C)c1S(=O)(=O)N1CCC(C)CC1` are the same in survival: 81% for the first, 81% for the second.

Compared with `Cc1nn(C(=O)c2ccccc2F)c(C)c1S(=O)(=O)N1CCCCCC1`, `Cc1nn(C(=O)c2cccc([N+](=O)[O-])c2C)c(C)c1S(=O)(=O)N1CCOCC1` is lower in survival: 70% for the first, 64% for the second.

First: CCOC(=O)c1cc(=O)n2[nH]c(-c3ccc(C)cc3)cc2n1
Second: Cc1ccc(-c2cc(C(=O)Oc3ccccc3)c3cc(C)ccc3n2)cc1
The survival of the first is higher: 107% for the first, 65% for the second.

Compared with `CCC(Sc1nc2ccccc2c2nc(CCc3c(C)n[nH]c3C)nn12)C(=O)Nc1ccccc1F` (stereo not given), `COc1ccc(-c2cc(C(=O)Oc3ccc(C)c(C)c3)c3ccccc3n2)cc1` is lower in survival: 91% for the first, 30% for the second.

Compared with `CCCCn1cc(S(=O)(=O)c2cc(C)ccc2C)c(=O)c2cc(F)c(F)cc21`, `CCCCS(=O)(=O)c1oc(-c2ccc(F)cc2)nc1S(=O)(=O)c1ccc(C)cc1` is lower in survival: 83% for the first, 33% for the second.

Going from `COc1ccc(-c2cc(C(=O)Oc3ccc(Br)cc3)c3ccccc3n2)cc1` to `COc1ccc(-c2cc(C(=O)Oc3ccc(Cl)cc3)c3ccccc3n2)cc1`, the survival falls from 63% to 60%.

First: COc1ccc(-c2cc(C(=O)Oc3cccc(C)c3)c3cc(C)ccc3n2)cc1
Second: COc1ccc(-c2cc(C(=O)Oc3ccc(C)cc3)c3cc(C)ccc3n2)cc1
The survival of the first is lower: 19% for the first, 22% for the second.

Compared with `COc1ccc(-c2cc(C(=O)Oc3ccccc3)c3cc(C)ccc3n2)cc1`, `Cc1ccc(OC(=O)c2cc(-c3ccccc3)nc3ccc(C)cc23)cc1` is higher in survival: 11% for the first, 61% for the second.

First: Cc1ccc(C(=O)NC(C)C)cc1C
Second: Cc1cc(NC(=O)c2ccc(Cl)c(Cl)c2)ccc1NC(=O)c1ccco1
The survival of the first is higher: 110% for the first, 95% for the second.

First: COCc1c(Br)c(C)nc2sc3c(=O)n(-c4cccc(Br)c4)nnc3c12
Second: Cc1ccc(CNC(=O)c2cc(C3CC3)nc3c2c(C)nn3-c2cccc(Cl)c2C)cc1
The survival of the first is lower: 87% for the first, 94% for the second.

Compared with `CCn1c(CSc2ncccn2)nnc1SCC(=O)N1CCc2ccccc21`, `Cc1ccc(Cl)cc1N1CCN(CCNC(=O)Nc2ccccc2Cl)CC1` is lower in survival: 102% for the first, 98% for the second.

Compared with `CCCN(CCC)CCCNC(=O)Cn1cnc2onc(-c3ccc(F)cc3)c2c1=O`, `O=C(NCc1ccccc1Cl)C1CCCN(c2ncnc3onc(-c4ccc(F)cc4)c23)C1` (stereo not given) is lower in survival: 73% for the first, 65% for the second.

Going from `Cc1nc(-c2ccccc2)sc1CCNS(=O)(=O)c1ccccc1` to `O=S(=O)(c1ccccc1)c1nc(-c2ccc(F)cc2)oc1NCc1ccccc1`, the survival rises from 69% to 84%.

First: CC(C)S(=O)(=O)c1oc(-c2ccc(F)cc2)nc1S(=O)(=O)c1ccccc1
Second: CC(C)S(=O)(=O)c1oc(-c2ccc(F)cc2)nc1S(=O)(=O)c1ccc(F)cc1
The survival of the first is lower: 23% for the first, 26% for the second.

First: CCC(C)S(=O)(=O)c1oc(-c2ccc(F)cc2)nc1S(=O)(=O)c1ccc(F)cc1 (stereo not given)
Second: CSc1oc(-c2ccc(F)cc2)nc1S(=O)(=O)c1ccc(Br)cc1
The survival of the first is lower: 49% for the first, 54% for the second.

Going from `O=S(=O)(c1ccccc1)c1nc(-c2ccc(F)cc2)oc1N1CCOCC1` to `O=S(=O)(c1ccccc1)c1nc(-c2ccc(F)cc2)oc1N1CCCCCC1`, the survival falls from 73% to 19%.

Compared with `Cc1ccc(-c2nc(S(=O)(=O)c3ccc(F)cc3)c(N3CCN(c4ccccc4)CC3)o2)cc1`, `O=C(NCCCN1CCN(c2ccc(F)cc2)CC1)Nc1ccc(Cl)cc1` is lower in survival: 89% for the first, 64% for the second.

First: CNC(=O)N(O)C1N(c2ccccc2)C(=S)SC1(C)C (stereo not given)
Second: C=CCN1C(=O)C(C)(C)N(C(C)=O)c2ccccc21
The survival of the first is lower: 109% for the first, 121% for the second.

First: COc1ccc(-n2cc(C(=O)Oc3cc(C)cc(C)c3)c3ccccc3c2=O)cc1
Second: CCc1ccc(NC(=O)CSc2nc(C)c(C(=O)Nc3ccccc3)c(-c3ccc(OC)c(OC)c3)c2C#N)cc1
The survival of the first is higher: 153% for the first, 85% for the second.

Compared with `NC(=O)C1CCN(C(=O)c2ccc3c(c2)N(Cc2cccc(Cl)c2)C(=O)c2ccccc2S3(=O)=O)CC1`, `O=C(NCc1ccccc1)c1ccc2c(c1)N(Cc1cccc(Cl)c1)C(=O)c1ccccc1S2(=O)=O` is higher in survival: 69% for the first, 74% for the second.

Going from `O=C(Nc1c(C(=O)Nc2ccc(F)cc2)oc2ccccc12)c1ccccc1F` to `O=C(Nc1cccc(Cl)c1)c1cc2c(=O)[nH]c3ccccc3c2s1`, the survival rises from 30% to 63%.

First: Cc1ccc(S(=O)(=O)N2CCN(C(=O)CN3CCOCC3)C2C(C)C)cc1 (stereo not given)
Second: Cc1cccc(N2CCN(CCNC(=O)Nc3ccc(Cl)cc3)CC2)c1C
The survival of the first is higher: 105% for the first, 87% for the second.

First: CC(C)Nc1nc(C#N)nc(NC(C)C)n1
Second: COc1cc(NS(=O)(=O)c2ccc(NC(=O)COc3ccc(Cl)cc3Cl)cc2)nc(OC)n1
The survival of the first is higher: 130% for the first, 93% for the second.

First: COc1cc(NC(=O)c2cc3c(=O)n(Cc4ccco4)ccc3nc2C)cc(OC)c1OC
Second: COc1ccccc1OC(C)C(=O)Nc1cccc(-c2nc3ccccc3s2)c1 (stereo not given)
The survival of the first is higher: 63% for the first, 29% for the second.

Compared with `O=c1[nH]c2ccc(N=Cc3ccccc3C(F)(F)F)cc2[nH]1`, `O=C(NCCCN1CCN(c2ccccc2F)CC1)c1nnc(Cc2ccc(Cl)cc2Cl)o1` is lower in survival: 116% for the first, 77% for the second.

Going from `Cc1ncc(CO)c2c1Oc1nc(-c3ccc(Cl)cc3)nc(SCC(=O)N3CCCCC3)c1C2` to `CCOc1ccc(NC(=O)NCCN2CCN(c3cc(Cl)ccc3C)CC2)cc1`, the survival falls from 79% to 53%.

First: CN(C(=O)c1ccc2c(c1)N(Cc1cccc(Cl)c1)C(=O)c1ccccc1S2=O)C1CCCCC1 (stereo not given)
Second: CCCCN(C)C(=O)c1ccc2c(c1)N(Cc1cccc(Cl)c1)C(=O)c1ccccc1S2=O (stereo not given)
The survival of the first is lower: 95% for the first, 124% for the second.

First: O=S1(=O)c2ccccc2N(Cc2ccccc2)c2ccccc21
Second: O=S1(=O)c2ccccc2N(Cc2ccc(Cl)cc2)c2ccccc21
The survival of the first is lower: 69% for the first, 129% for the second.

Going from `O=C(c1ccc2c(c1)N(Cc1ccc(Cl)cc1)C(=O)c1ccccc1S2(=O)=O)N1CCc2ccccc21` to `O=C(c1ccc2c(c1)N(Cc1ccccc1)C(=O)c1ccccc1S2(=O)=O)N1CCc2ccccc21`, the survival falls from 147% to 87%.

First: COc1ccccc1CNC(=O)c1ccc2c(c1)N(Cc1cccc(C)c1)C(=O)c1ccccc1S2(=O)=O
Second: COc1ccccc1NC(=O)c1sc2nc(C)c(C(=O)Nc3ccc(C)cc3C)c(-c3ccccc3Cl)c2c1N
The survival of the first is lower: 90% for the first, 139% for the second.

Going from `CC(C)CC(=O)NCC(c1ccc2c(c1)OCO2)N1CCN(c2ccccc2F)CC1` (stereo not given) to `CCN(CC)CCNC(=O)c1ccc2c(c1)NC(=O)C(CS(=O)(=O)Cc1cccc(Br)c1)N2` (stereo not given), the survival rises from 76% to 134%.

In the case of `Cc1ccc(-c2nn3c(-c4ccc(C)cc4)nnc3c3ccccc23)cc1`, the survival is reported as 20% (active).
`COc1ccc(-c2nn3c(-c4ccccc4C)nnc3c3ccccc23)cc1` was tested, and the survival was -3% (active).
With `Cc1nn(C(=O)c2cccc([N+](=O)[O-])c2C)c(C)c1S(=O)(=O)N1CCCCCC1` the survival was -4% (active).
`COc1ccc(S(=O)(=O)n2nc(C)c(S(=O)(=O)N3CCCCCC3)c2C)cc1OC` was tested, and the survival was 1% (active).
With `Cc1nn(S(=O)(=O)c2ccc(F)cc2)c(C)c1S(=O)(=O)N1CCC(C)CC1` the survival was -3% (active).
For `COc1ccc(-c2cc(C(=O)Oc3cccc(C)c3C)c3ccccc3n2)cc1`, the survival was 12% (active).
With `COc1ccc(-c2cc(C(=O)Oc3ccc(C)cc3)c3ccccc3n2)cc1` the survival was 4% (active).
`COc1ccc(-c2cc(C(=O)Oc3cccc(C)c3)c3ccccc3n2)cc1` was tested, and the survival was 3% (active).
`Cc1ccc(-c2cc(C(=O)Oc3ccccc3)c3cccc(C)c3n2)cc1` was tested, and the survival was 13% (active).
In the case of `CC(C)CS(=O)(=O)c1oc(-c2ccc(F)cc2)nc1S(=O)(=O)c1ccccc1`, the survival is reported as 3% (active).
For `CS(=O)(=O)c1oc(-c2ccc(F)cc2)nc1S(=O)(=O)c1ccc(Cl)cc1`, the survival was -1% (active).
For `CCS(=O)(=O)c1oc(-c2ccc(F)cc2)nc1S(=O)(=O)c1ccc(Br)cc1`, the survival was -1% (active).
In the case of `CCCCS(=O)(=O)c1oc(-c2ccc(F)cc2)nc1S(=O)(=O)c1ccccc1`, the survival is reported as 7% (active).
With `CCS(=O)(=O)c1oc(-c2ccc(F)cc2)nc1S(=O)(=O)c1ccccc1` the survival was -1% (active).
For `CCN(C(=O)c1ccc2c(c1)N(Cc1cccc(Cl)c1)C(=O)c1ccccc1S2=O)c1ccccc1` (stereo not given), the survival was 0% (active).
With `O=S1(=O)c2ccccc2N(Cc2cccc(Cl)c2)c2ccccc21` the survival was -2% (active).
In the case of `O=C(c1ccc2c(c1)N(Cc1cccc(Cl)c1)C(=O)c1ccccc1S2(=O)=O)N1CCc2ccccc21`, the survival is reported as -3% (active).
With `COc1ccccc1CNC(=O)c1ccc2c(c1)N(Cc1cccc(Cl)c1)C(=O)c1ccccc1S2(=O)=O` the survival was 10% (active).
`Cc1ccc(Cl)cc1N1CCN(CCNC(=O)Nc2ccc(Cl)cc2)CC1` was tested, and the survival was -6% (active).
For `Cc1ccc(C)c(N2CCN(CCCNC(=O)Nc3ccc(Cl)cc3)CC2)c1`, the survival was -6% (active).
With `Cc1ccc(Cl)cc1N1CCN(CCCNC(=O)c2nnc(Cc3cccc(Cl)c3)o2)CC1` the survival was 12% (active).

Reference: PubChem BioAssay AID463173 (ICCB-Longwood Screening Facility, Harvard Medical School, 2010)
